Bioassay records (PubChem BioAssay)
The list is not random: actives were taken first. Their share in the collection is about 12%.
Pf growth 48h – P. falciparum growth inhibition at 48 hours (one generation); P. falciparum luciferase growth in erythrocytes, 48 h; Potency, µM (doses to about 28.7 µM), inactives show at the top dose activity change, negative = inhibition, most hits filed as inhibitors; actives 5.9% (n = 310,000); AID 504832; note: % is set by controls: 0 for no effect and ±100 for the full control effect
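A one-generation exposure of luciferase-tagged malaria parasites in RPMI 1640/Albumax erythrocyte culture, 37 C and 5% CO2. Inhibition is inferred from decreased luminescence after adding detection reagent.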
AmpC no deterg – AmpC beta-lactamase inhibition without detergent; P00811; AmpC nitrocefin hydrolysis, absorbance 480 nm, 0.0001% Triton; Potency, µM (series often up to 57.1 µM), without a hit: top-dose activity change, negative = inhibition, most hits filed as inhibitors; actives 0.52% (n = 330,000); AID 485341;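 note: plate controls were no compound for no effect and no enzyme for full effect; nearly all actives have a fitted effect of over 20% in size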
Target sequence (P00811 whole entry, looked up): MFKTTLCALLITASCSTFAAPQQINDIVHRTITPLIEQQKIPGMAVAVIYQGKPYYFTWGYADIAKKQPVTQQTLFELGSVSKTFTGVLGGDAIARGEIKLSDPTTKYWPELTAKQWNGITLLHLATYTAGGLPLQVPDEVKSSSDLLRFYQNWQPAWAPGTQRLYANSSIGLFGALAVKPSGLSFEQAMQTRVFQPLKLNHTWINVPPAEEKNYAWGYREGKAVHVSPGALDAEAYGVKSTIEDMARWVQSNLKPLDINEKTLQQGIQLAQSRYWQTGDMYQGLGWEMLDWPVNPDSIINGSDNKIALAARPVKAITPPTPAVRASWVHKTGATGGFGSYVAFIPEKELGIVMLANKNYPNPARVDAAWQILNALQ
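20 mM phosphate pH 7.0 + 0.01% (detergent screen) or 0.0001% Triton X-100; 5.3 nM AmpC reagent; cpd preinc 15 min RT; nitrocefin (800 uM stock) to start; A480 q20 s × 4 min; Activity was normalised to no-enzyme and no-compound control wells.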
Pf growth 96h – P. falciparum growth inhibition at 96 hour, primary screen for plastid delayed-death inhibitors. P. falciparum luciferase reporter growth, 96 h. Potency, µM (doses to about 28.7 µM), for inactives: top-dose activity change, negative = inhibition, hits mostly inhibitors. actives 6.9% (n = 320,000). AID 504834; note: % is set by controls: 0 for no effect and ±100 for the full control effect
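Infected RBCs, 2% Hct / 0.05% parasitemia final; luciferase-reporter P. falciparum; cpd 96 h, 37 C, 5% CO2; luciferase detection reagent; luminescence.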
Sm TGR inh – S. mansoni TGR enzyme inhibition; purified TGR, DTNB reduction, TNB absorbance 405 nm; Potency, µM (highest dose often 114 µM), inactives show at the top dose activity change, negative = inhibition, usual class: inhibitors; actives 3% (n = 360,000); note: % is set by controls: 0 for no effect and ±100 for the full control effect; nearly all actives have a fitted effect of over 60% in size
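First, TGR (20 nM dispensed) and NADPH were mixed with compound. Second, a 15 min room-temperature incubation followed. Third, further NADPH and then DTNB were added to start the reaction. Finally, TNB absorbance was monitored kinetically.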
AmpC detergent – blocks E. coli AmpC beta-lactamase in detergent assay; P00811; AmpC hydrolysis of nitrocefin, absorbance 480 nm, 0.01% Triton; Potency, µM (titrated, usually from 114 µM), inactives show top-dose activity change, negative = inhibition, actives largely listed as inhibitors; actives 0.041% (n = 370,000);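 note: 0% = no-compound wells and -100% = no-enzyme wells; nearly all actives have a fitted effect of over 25% in size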
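20 mM phosphate pH 7.0 + 0.01% (detergent screen) or 0.0001% Triton X-100; 5.3 nM AmpC reagent; cpd preinc 15 min RT; nitrocefin (800 uM stock) to start; A480 q20 s × 4 min; Activity was normalised to no-enzyme and no-compound control wells.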
SARS PLpro yeast – SARS-CoV PLP inhibition in yeast. S. cerevisiae expressing SARS-CoV PLpro, growth rescue. Potency, µM (top dose mostly 32.9 µM), for inactives: at the top dose activity, positive = growth rescue, actives largely listed as activators. actives 0.19% (n = 330,000). AID 485353; calls by dose curve; note: 0% is about no effect; nearly all actives have a fitted effect of over 55% in size
The depositor's hits bear a star; ? = inconclusive; · = not tested or not shown. Unless noted, calls come from the whole dose curve; as a rule, active = well fitted curve in the direction sought with a large enough effect; inconclusive = small, poorly fitted or top-dose-only effect, or another doubt; inactive = no such curve, though single readings can be large; an effect the other way counts as inactive or inconclusive. Potency is the fitted concentration of half-maximal effect.

SMILES	Pf growth 48h	AmpC no deterg	Pf growth 96h	Sm TGR inh	AmpC detergent	SARS PLpro yeast
COc1ccc(C(=O)CC(Nc2ccc([N+](=O)[O-])cc2)c2ccc(OC)cc2)cc1 (configuration not stated)	?	-30%	?	6%	5%	-6%
O=C1C(=O)N(CCN2CCOCC2)C(c2ccccn2)/C1=C(/O)c1ccccc1 (configuration not stated)	18%	37%	3%	?	-5%	9%
COCCn1c(=O)[nH]c2cc(C(=O)Nc3cc(OC)c(OC)c(OC)c3)ccc2c1=O	?	-11%	5.2µM*	1%	-1%	-4%
O=C(N/N=C/c1ccc(-c2ccc(S(=O)(=O)Nc3ncccn3)cc2)o1)c1cc2ccccc2cc1O	?	20µM*	·	43%	-12%	8%
O=C(CCCN1C(=O)/C(=C\c2cccs2)SC1=S)Nc1ccc(O)cc1C(=O)O	5%	-27%	?	-2%	-1%	0%
Cc1ccc(Nc2nc(NCCCN3CCOCC3)nc(N)c2[N+](=O)[O-])cc1C	?	32%	?	-1%	?	-7%
Cc1cccn2c(=O)c3cc(C#N)c(=O)n(-c4nnc(SCc5ccc(F)cc5)s4)c3nc12	·	·	·	-4%	12%	·
O=C1NCC(O)=C1C=Nc1ccccc1O	10µM*	2%	?	13%	6%	-4%
COc1cccc(CNC(=O)CSC2=Nc3ccccc3C3=NC(C(C)C)C(=O)N23)c1 (configuration not stated)	·	·	·	0%	3%	·
Cc1ccc(CNC(=O)c2cccc(-n3cnc4cccnc43)c2)cc1	·	·	·	23%	2%	·
CCOc1ccc(N(C)S(=O)(=O)c2ccc(-c3ccc(=O)[nH]n3)s2)cc1	-9%	-17%	12µM*	?	0%	2%
Cc1sc(NC(=O)CSc2nnc(-c3ccc(F)cc3)o2)c(C#N)c1C	-13%	-30%	9.3µM*	-22%	?	-1%
CN=c1scc(C)n1/N=C/c1ccc(O)c(O)c1O	·	-37%	-39%	22µM*	6%	-11%
Cc1nn(-c2ccccc2)c(Cl)c1C(=O)N(C)CC(=O)Nc1cccc(F)c1	?	3%	-12%	-2%	?	-4%
Cc1ccc(-n2ncc3c(N(C)Cc4ccccc4)ncnc32)cc1	·	·	·	-4%	2%	·
Cc1cccc(CC(=O)Nc2ccc3nc(N4CCC(C)CC4)cc(C)c3c2)c1	·	·	·	4%	14%	·
COc1cc(NC(=O)CN(C)S(=O)(=O)c2ccc(-c3ccc(=O)[nH]n3)s2)cc(OC)c1	?	-1%	38%	32µM*	-1%	0%
CC1CCN(C(c2ccc(F)cc2)c2sc3nc(-c4ccco4)nn3c2O)CC1 (configuration not stated)	·	·	·	-11%	-1%	·
COc1cccc(NC(=O)Cn2c(=O)n(-c3ccc(C)cc3)c(=O)c3ccccc32)c1	·	·	·	1%	-1%	·
O=C(COC(=O)CCc1c[nH]c2ccccc12)NCc1ccccc1	0%	-15%	27%	-16%	-12%	-16%
Nc1c(C(=O)OC2CCCCC2)c2nc3ccccc3nc2n1CC1CCCO1 (configuration not stated)	?	24%	13µM*	-1%	-5%	-7%
O=C(c1cnn2c(C(F)F)cc(-c3ccccc3)nc12)N1CCN(Cc2ccc3c(c2)OCO3)CC1	4.7µM*	179%	?	-28%	6%	-12%
COc1ccc(Cl)cc1NC(=O)CSc1cn(CC(=O)N2CCCCCC2)c2ccccc12	·	·	·	1%	-2%	·
CCCCC/C=N/NC(=O)c1[nH]c2ccc([N+](=O)[O-])cc2c1C	?	-56%	10µM*	5%	-1%	-3%
O=C(NCCS(=O)(=O)NCCCc1ccccc1)c1ccccc1	8%	-6%	22%	-23%	-13%	?
SMILES	Pf growth 48h	AmpC no deterg	Pf growth 96h	Sm TGR inh	AmpC detergent	SARS PLpro yeast
CCN(CC)CCCNC(=O)Cc1csc2nc(-c3ccc(Cl)cc3)cn12	·	·	·	-5%	2%	·
CCc1ccc(C2CC(c3ccccc3)Nc3nc(N)nn32)cc1 (configuration not stated)	9%	-8%	1.9µM*	16%	9%	-1%
O=C(O)c1ccccc1SC1CC(=O)N(C2CCCCC2)C1=O (configuration not stated)	-1%	2%	-1%	4µM*	?	-9%
CCOc1cccc(OCCn2cnc3ccccc3c2=O)c1	68%	-19%	10µM*	-3%	-14%	-6%
CCOC(=O)c1c(N)n(Cc2ccco2)c2nc3ccccc3nc12	?	1%	19%	45µM*	?	-3%
CC(C)c1ccc(NC(=O)CN(C)S(=O)(=O)c2ccc3c(c2)n(C)c(=O)c(=O)n3C)cc1	·	·	·	6%	9%	·
CCOc1cccc(-c2cc(C(=O)N3N=C(C)CC3(O)C(F)F)c3ccccc3n2)c1 (configuration not stated)	3%	-6%	-94%	0%	-4%	-4%
CCC(=O)c1ccc(OCC(=O)OCC(=O)NC2CCCCCCC2)cc1	12%	19%	21%	-3%	-6%	-3%
COc1ccccc1Nc1nc(N)nc(CSC(=S)N2CC(C)CC(C)C2)n1 (configuration not stated)	?	0%	10µM*	-4%	3%	65%
CN(Cc1ccco1)C(=O)C1CCC(=O)N1Cc1ccc(F)cc1 (configuration not stated)	3%	-4%	·	1%	-6%	9%
O=C(Nc1ccccc1)c1ccc2c(c1)CCN2S(=O)(=O)c1ccccc1	3.7µM*	-46%	92%	14%	-2%	-5%
O=C(O)/C=C/C(=O)NCCC(c1ccccc1)c1ccccc1	23%	-6%	12%	-16%	2%	1%
